Each structure is given as a SMILES string. Compounds without any hit were thinned out: in the full panel of roughly 79,000, 15% have a hit. Values without a mark were called inactive. Active and inactive are the calls of the source. No stated cut-off is given here; in the data, active means growth inhibition above about 70%; inactive means the rest.

Assay [1] is described as follows: NCI Yeast Anticancer Drug Screen. Data for the rad50 strain (AID 155).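 Further: 0% = growth of vehicle-only cultures of the same strain.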 The conditions noted are these: S. cerevisiae rad50 strain growth inhibition; at 50.0 µM; stronger effect = higher value. Put shortly: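 A DNA repair-deficient yeast mutant serves as the test organism; compound-induced growth inhibition is calculated against vehicle-treated cells.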
Assay [2] in a line: NCI Yeast Anticancer Drug Screen. Data for the mec2-1 strain (AID 157). The following applies: S. cerevisiae mec2-1 strain, at 50.0 µM, stronger effect = higher value. The method, boiled down: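 Compounds were applied to mec2-1 yeast cells. Their growth was then compared with that of vehicle-treated cultures to give growth inhibition.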
Assay [3] can be described thus: NCI Yeast Anticancer Drug Screen. Data for the sgs1 mgt1 strain (AID 161).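 Further: 0% = growth of cultures given vehicle only.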 The following applies: S. cerevisiae sgs1 mgt1 strain, at 50.0 µM, stronger effect = higher value. The method, boiled down: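 Growth of a repair-deficient yeast mutant was monitored after compound treatment and expressed as inhibition relative to vehicle-treated cultures.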
Assay [4] can be described thus: NCI Yeast Anticancer Drug Screen. Data for the cln2 rad14 strain (AID 165).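 Further: 0% = growth equal to vehicle treated cultures.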 The conditions noted are these: S. cerevisiae cln2 rad14 strain, at 50.0 µM, stronger effect = higher value. Put shortly:
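Strain: cln2 rad14 yeast, altered in cell cycle control and DNA damage repair. Read-out: growth inhibition vs vehicle.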

Assay [5] can be described thus: NCI Yeast Anticancer Drug Screen. Data for the bub3 strain (AID 167). The following applies: S. cerevisiae bub3 mutant strain, at 50.0 µM, stronger effect = higher value. Put shortly:
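Inhibition values come from growth of compound-treated mutant yeast normalised to vehicle-treated controls.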

A short description of assay [6]: NCI Yeast Anticancer Drug Screen. Data for the mlh1 rad18 strain (AID 175). The conditions noted are these: S. cerevisiae mlh1 rad18 strain growth inhibition; at 50.0 µM; stronger effect = higher value. Put shortly: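 A repair-deficient yeast strain is exposed to test compound, and growth is scored relative to vehicle-treated controls.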

`COC(=O)CN(CCCl)P1(=O)OCCCN1CCCl` (configuration not stated): the growth inhibition was -17.4% in assay [1]; -1.1% in assay [2]; -5.5% in assay [3]; 0.2% in assay [4]; 10.3% in assay [5]; -4.8% in assay [6].
As to `COc1cc2c(cc1OC)-c1c3c(cc4c1[C@@H](C2)N(C)CC4)OCO3`, the growth inhibition in assay [1] was -23.8%; in assay [2], -12.8%; in assay [3], -12.8%; in assay [4], -1.9%; in assay [5] it was -21.7%; in assay [6] it was -17.6%.
In the case of `O=C(O)C(Cc1cnc[nH]1)N1C(=O)c2ccccc2C1=O` (configuration not stated), the growth inhibition is -16.6% in assay [1]; -12.9% in assay [2]; -1% in assay [3]; -24.9% in assay [4]; -10% in assay [5]; -8.85% in assay [6].
As for `CCC1([N+](=O)[O-])COP(=O)(NCc2ccncc2)OC1` (configuration not stated), the growth inhibition was 8.4% in assay [1]; -8.4% in assay [2]; -5.95% in assay [3]; 10.6% in assay [4]; -5.6% in assay [5]; 12.3% in assay [6].
As for `C1=CC2C=CC(C=C1)[PH+]2c1ccccc1.[C-]#[O+].[C-]#[O+].[C-]#[O+].[C-]#[O+].[C-]#[O+].[Cr]` (configuration not stated), the growth inhibition in assay [1] is -30.4%; in assay [2], 2.1%; in assay [3], -9.25%; in assay [4] it was 21.4%; in assay [5] it was -2.15%; in assay [6], -9.35%.
`NC(=O)C1(Br)CCCCC1`: the growth inhibition in assay [1] is -11.8%; in assay [2], -18.9%; in assay [3], -10.5%; in assay [4], -7.25%; in assay [5], 8.45%; in assay [6], -3.55%.
`O=C(NCCO)c1cc([N+](=O)[O-])cc([N+](=O)[O-])c1`: the growth inhibition was -37.9% in assay [1]; -4.25% in assay [2]; -1.25% in assay [3]; -25.9% in assay [4]; -11.7% in assay [5]; 3.4% in assay [6].
As for `[CH3][Sn]([CH3])([n]1cnc(N)nc1=O)[n]1cnc(N)nc1=O`, the growth inhibition in assay [1] is 4.75%; in assay [2], 0%; in assay [3] it was -10.3%; in assay [4], -1.45%; in assay [5], -2.55%; in assay [6], -60.4%.
Consider `COC(=O)C1(F)C(=O)NC(=O)NC1O` (configuration not stated), for which the growth inhibition is -4.6% in assay [1]; -2.75% in assay [2]; 3.5% in assay [3]; 14.7% in assay [4]; 0.85% in assay [5]; 2.25% in assay [6].
Take `Oc1cccc(/C=N\NC(=S)NC2CN3CCC2CC3)c1` (configuration not stated): the growth inhibition in assay [1] is 2.85%; in assay [2], -5.9%; in assay [3], -5.85%; in assay [4], -4.45%; in assay [5] it was 7.1%; in assay [6], -12.8%.
For `[Cu].[NH2-].[NH2-].[NH2-].[NH2-]`, the growth inhibition in assay [1] is -21.8%; in assay [2], -15.8%; in assay [3], -23.1%; in assay [4], -64.8%; in assay [5], -4.05%; in assay [6], -23.6%.
As for `CC(=O)CC(C)=O.CC(=O)CC(C)=O.CC(=O)CC(C)=O.[La]`, the growth inhibition in assay [1] was 27.8%; in assay [2], 1.35%; in assay [3], 12.2%; in assay [4], 19.1%; in assay [5], -4.6%; in assay [6], 1.15%.
Consider `CC(C)NC(=O)C(Cl)CCl` (configuration not stated), for which the growth inhibition in assay [1] is 13.7%; in assay [2], 8.9%; in assay [3], 18.3%; in assay [4], 11.5%; in assay [5] it was 2.8%; in assay [6] it was 6.7%.
`[C-]#[O+].[C-]#[O+].[C-]#[O+].[C-]#[O+].[Mo].c1ccc([As](CC[As](c2ccccc2)c2ccccc2)c2ccccc2)cc1`: the growth inhibition in assay [1] is 3.4%; in assay [2] it was -0.4%; in assay [3], -5.8%; in assay [4] it was -5.7%; in assay [5], 1.15%; in assay [6] it was 6.6%.
For `COc1ccc2c(c1OC)C[N+]1(C)CCc3cc4c(cc3C1=C2)OCO4` (configuration not stated), the growth inhibition in assay [1] is 21.6%; in assay [2], -0.5%; in assay [3], -12.8%; in assay [4] it was -1.95%; in assay [5], -2.2%; in assay [6], -2%.
Take `Nc1nnc(N)n1N`: the growth inhibition is 15.8% in assay [1]; -21.2% in assay [2]; -8.15% in assay [3]; -20.3% in assay [4]; 1.5% in assay [5]; -1.65% in assay [6].
`CC/C=C/C1(C)C(=O)NC(=S)NC1=O`: the growth inhibition is 5.15% in assay [1]; 3.1% in assay [2]; -7.3% in assay [3]; 1.7% in assay [4]; 11.4% in assay [5]; -2.95% in assay [6].
As for `NC(=O)c1cc(N(CCCl)CCCl)c([N+](=O)[O-])cc1[N+](=O)[O-]`, the growth inhibition in assay [1] was 38.9%; in assay [2] it was -11.1%; in assay [3], 10.4%; in assay [4] it was 14.4%; in assay [5], 18.6%; in assay [6], 5.5%.
Regarding `COC(=O)CCP(CCC(=O)OC)c1ccccc1`, the growth inhibition in assay [1] was -3.9%; in assay [2], -11%; in assay [3] it was -7.15%; in assay [4] it was -10.7%; in assay [5], -4.85%; in assay [6], 1.1%.
`COC(=O)C1=C(O)C(C(=O)OC)C2/C(=[N+](/[O-])O)c3c(cc([N+](=O)[O-])cc3[N+](=O)[O-])C1C2[N+](=O)[O-]` (configuration not stated): the growth inhibition in assay [1] was 75.8% (active); in assay [2] it was 81% (active); in assay [3] it was 87.8% (active); in assay [4] it was 66.3%; in assay [5] it was 67.8%; in assay [6], 90.7% (active).
Turning to `O=C1NCN(c2ccccc2)C12CCN(CCCS(=O)(=O)c1ccccc1)CC2`, the growth inhibition in assay [1] is -22.4%; in assay [2], -13.6%; in assay [3], -9.55%; in assay [4], -22.6%; in assay [5] it was 3.5%; in assay [6], -18%.
In the case of `C=C(CC(=O)O)C(=O)O`, the growth inhibition was -2.25% in assay [1]; 2.8% in assay [2]; -3.85% in assay [3]; 6.2% in assay [4]; 6.05% in assay [5]; 4.9% in assay [6].
With `c1ccc(CN2C3c4ccccc4C2c2ccccc23)cc1`, the growth inhibition is -0.15% in assay [1]; -2.2% in assay [2]; -4% in assay [3]; -12.3% in assay [4]; -2.8% in assay [5]; 3% in assay [6].
In the case of `O=C(O)c1ccc(CI)cc1`, the growth inhibition in assay [1] was -9.6%; in assay [2], -11.9%; in assay [3] it was 6%; in assay [4] it was 9%; in assay [5] it was 15.2%; in assay [6] it was -16.9%.
In the case of `CN(C)CCNC(=O)c1ccc(N(CCCl)CCCl)c([N+](=O)[O-])c1[N+](=O)[O-]`, the growth inhibition in assay [1] is 36.4%; in assay [2], 20.4%; in assay [3] it was 30.8%; in assay [4], 17.6%; in assay [5], 9.65%; in assay [6], 34%.
For `CCN(c1ccccc1)P(I)(c1ccccc1)(c1ccccc1)c1ccccc1`, the growth inhibition in assay [1] was 98.7% (active); in assay [2], 99.5% (active); in assay [3], 99.3% (active); in assay [4], 98.6% (active); in assay [5], 98.2% (active); in assay [6] it was 99% (active).
With `CCCCOC(=O)c1ccccc1C(=O)O.[Mn]`, the growth inhibition in assay [1] is -38.7%; in assay [2], -11.8%; in assay [3], -6.15%; in assay [4] it was -12.6%; in assay [5], -29.6%; in assay [6], -3.3%.
Turning to `Cn1c(=O)oc(=O)c2ccccc21`, the growth inhibition in assay [1] was -0.45%; in assay [2], -15.3%; in assay [3] it was -17.4%; in assay [4], -3.1%; in assay [5], -27.4%; in assay [6] it was 6.85%.
Take `c1ccc2c(c1)SCCC2NC1=NCCO1` (configuration not stated): the growth inhibition in assay [1] was -15.2%; in assay [2], -13.6%; in assay [3], -9%; in assay [4] it was 9.45%; in assay [5], 8.7%; in assay [6], -36.3%.
With `CCN(CC)/C(=C\Cl)Nc1ccccn1`, the growth inhibition in assay [1] is -0.9%; in assay [2] it was -4%; in assay [3] it was -0.7%; in assay [4], 3.35%; in assay [5] it was 6.55%; in assay [6], -2.45%.
Regarding `Nc1cccc2ccccc12`, the growth inhibition is 17.1% in assay [1]; -9.95% in assay [2]; 6.65% in assay [3]; -28.9% in assay [4]; 19.2% in assay [5]; 4.4% in assay [6].
`O=C(CCC1CCCCN1)Nc1ccc2c(c1)C(=O)c1ccc(NC(=O)CCN3CCCCC3)cc1C2=O` (configuration not stated): the growth inhibition in assay [1] is 6.2%; in assay [2], 9.2%; in assay [3] it was -1.9%; in assay [4] it was 9.3%; in assay [5] it was -12.6%; in assay [6] it was 6.8%.
Consider `CCC(=O)C(c1ccccc1)(c1ccccc1)C(C)CN(C)C` (configuration not stated), for which the growth inhibition in assay [1] was -8.7%; in assay [2] it was -9.2%; in assay [3], 9.35%; in assay [4], -5.55%; in assay [5], -4.9%; in assay [6] it was -6.35%.
In the case of `C[C@]12CC[C@H](O)C=C1CC[C@@H]1[C@@H]2CC[C@]2(C)C(c3ccc(=O)oc3)CC[C@]12O` (some centres not stated), the growth inhibition in assay [1] is -2.85%; in assay [2], -12.9%; in assay [3], 17.9%; in assay [4], 10.9%; in assay [5] it was 0.05%; in assay [6], 8.75%.
Turning to `Cc1c([As](=O)(O)O)ccc2nc3c(C)c([As](=O)(O)O)ccc3nc12`, the growth inhibition in assay [1] was 24.5%; in assay [2], 1.25%; in assay [3], 15.4%; in assay [4] it was 9.25%; in assay [5], 2.4%; in assay [6], 21.6%.
Regarding `CNCC(C)c1ccccc1OC` (configuration not stated), the growth inhibition in assay [1] was -9.6%; in assay [2], -6.7%; in assay [3], 2%; in assay [4], 26.4%; in assay [5], 13.3%; in assay [6] it was -5.9%.
Consider `O=S(=O)(O)c1ccc([Se][Se]c2ccc(S(=O)(=O)O)cc2)cc1`, for which the growth inhibition in assay [1] is 5.8%; in assay [2], -12.9%; in assay [3] it was -18.1%; in assay [4] it was -33.5%; in assay [5], -19.2%; in assay [6], -17.4%.

Source of the values: PubChem BioAssay (NCI).
